Screen size: about 170,000 compounds; about 460 (0.27%) were called active.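 Rule for the calls: active = inhibition above the plate cutoff, the mean inhibition of test wells on that plate plus 3 SD (cut at about 28% in these data); inactive = the rest.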 For the sample, actives were picked, then their nearest neighbours and some compounds at random.
target: Sphingosine 1-phosphate receptor 3 (Homo sapiens) (UniProt Q99500); test: S1P3 receptor antagonists, primary screen, cell-based (AID 485); settings: CHO S1P3 NFAT-BLA reporter, FRET fluorescence, antagonist mode; at 4.98 µM; stronger effect = higher value;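 note: cells challenged with S1P at its EC80 of 0.8 µM; blue over green emission ratio from cleaved BLA substrate after 4 h stimulation; 0% = S1P-stimulated wells and 100% = unstimulated DMSO-only wells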
Sequence (Q99500 whole entry, looked up): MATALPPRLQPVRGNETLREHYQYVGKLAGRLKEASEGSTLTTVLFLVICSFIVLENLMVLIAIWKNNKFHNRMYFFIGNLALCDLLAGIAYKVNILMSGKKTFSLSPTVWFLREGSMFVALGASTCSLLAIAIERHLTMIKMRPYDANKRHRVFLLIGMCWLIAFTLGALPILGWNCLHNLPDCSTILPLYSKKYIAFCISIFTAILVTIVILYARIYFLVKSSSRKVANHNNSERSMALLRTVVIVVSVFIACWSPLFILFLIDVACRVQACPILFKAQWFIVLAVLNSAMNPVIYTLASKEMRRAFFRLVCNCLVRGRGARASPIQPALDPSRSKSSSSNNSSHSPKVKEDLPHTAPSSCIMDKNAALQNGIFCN

inhibition, inactive:
CN(c1ccccc1)S(=O)(=O)c1ccc(Cl)c(C(=O)OCC(N)=O)c1 -15.6%
Cc1nc(CNS(=O)(=O)c2cc([N+](=O)[O-])ccc2C)cs1 10.3%
CN(C)c1ccc(NC(=O)CSc2n[nH]c(-c3ccco3)n2)cc1 -1.38%
Cc1c(/C=N\NC(=O)c2cc3ccccc3o2)c2ccccc2n1C 9.64%
CN(C)CCCN(Cc1cc2cc3c(cc2[nH]c1=O)OCCO3)C(=O)NC1CCCCC1 -12.8%
CCCc1ccc(C(=O)[C@@H]2[C@@H](C(C)=O)N3c4ccc(F)cc4C=C[C@@H]3[C@@]23C(=O)Nc2ccccc23)cc1 3%
Cc1ccc(S(=O)(=O)N(CC(=O)NN=C2CCN(C)CC2)c2ccc(F)cc2)cc1 4.23%
COc1ccc(NC(=S)Nc2ccccc2Cl)cn1 4.46%
CN(C)/C=C(/C(=O)c1ccc(Cl)c(Cl)c1)c1nnnn1-c1ccccc1 1.6%
COc1cccc(Nc2nnc(SCC(=O)N3CC(=O)Nc4ccccc43)s2)c1 1.32%
CC(=O)NC(=S)NNC(=O)c1ccc(Br)cc1 -11.1%
COCCCNC(=O)Cn1c(=O)n(Cc2ccccc2Cl)c(=O)c2cc(OC)c(OC)cc21 -15.6%
CCNc1nc(Oc2ccc(C(=O)OC)cc2)nc(N2CCOCC2)n1 -9.79%
CCN(CC)CCN(C(=O)c1ccc(N2C(=O)CCC2=O)cc1)c1nc2cc3c(cc2s1)OCO3 -4.37%
CN1C(=O)/C(=N/OC(=O)c2ccccc2Br)c2ccccc21 -12.3%
COc1ccc(Cc2cc(-c3ccc(F)cc3)n[nH]c2=O)cc1 16.1%
CC1C(=O)NC(=O)C1c1ccccc1 (stereo not given) 5.96%
O=[N+]([O-])c1ccc(F)cc1Oc1nc(-c2cccnc2)nc2ccccc12 4.41%
COc1cc2c(cc1O)[C@H](Cc1ccc(Oc3cc(C[C@@H]4NCCc5cc(OC)c(O)cc54)ccc3O)cc1)NCC2 -12.9%
O=C(O)CC12CC3CC(C1)CC(n1ncc(NCc4ccc(F)cc4)c(Cl)c1=O)(C3)C2 -16.8%
N#CCCCn1c(O)c(N=NC(=O)C(O)c2ccccc2)c2ccccc21 (stereo not given) 5.47%
COc1cccc(OC)c1C(=O)NC(=S)NCc1ccco1 -6.79%

inhibition, active:
CCN1/C(=C\c2ccc3ccccc3[n+]2CC)Sc2cc(C)ccc21 31.2%
COc1ccc(CS(=O)/C(Cl)=C(/Cl)C(=O)Nc2ccc(OC)nc2)cc1 (stereo not given) 56.4%
CCC(=O)NC(=Nc1nc2ccccc2s1)NC(=O)CC 84.7%

Source: PubChem BioAssay AID485 (The Scripps Research Institute Molecular Screening Center, 2006)
